Test [1] can be described thus: Cell Viability - Jurkat (AID 426;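 active = dose-dependent loss of cell ATP signal giving a full or clear fitted curve, ranked by lower potency value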;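 also: potency is read from the fitted curve at half-maximal effect; cells exposed to compound for 40 hours at 37 °C before ATP read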). The settings on record: qHTS. Put shortly: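 Cytotoxicity was scored as loss of cellular ATP, measured by luciferase-based luminescence, in Jurkat clone E6-1 cells after 40 h compound treatment; tamoxifen and doxorubicin served as positive controls.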
(In general: In qHTS, concentration-response curves come from the screen itself.)

Test [2] can be described thus: Cell Viability - Hek293 (AID 427;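 active = compounds whose dose-response curve shows a full or clear partial loss of cell viability, called from curve shape rather than a numeric limit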;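 also: potency is read from the fitted curve at half-maximal effect; cells exposed to compound for 40 hours at 37 °C before reading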). The settings on record: qHTS. Put shortly: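 Luminescent ATP read-out (CellTiter-Glo, 20 min RT) after 40 hr compound exposure at 37 °C in complete medium. Signal normalized to DMSO (basal) and 100 uM tamoxifen (100% inhibition); concentration-response fitted with the standard Hill equation to give AC50.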
A short description of test [3]: Cell Viability - SH-SY5Y (AID 544).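 Also: cells exposed to compound for 40 hours; 0% = DMSO alone and -100% = 100 µM tamoxifen; nearly all actives have a fitted effect of over 55% in size.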 The note with it: SH-SY5Y neuroblastoma cell viability; viability change, negative = cytotoxic: at 92.2 µM (top of the series). The procedure, abridged: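 Quantitative HTS in SH-SY5Y neuroblastoma cells, 40 hr treatment at 37 °C, ATP content by luciferase luminescence; AC50 from Hill fits.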
A short description of test [4]: Cell Viability - Mesenchymal (AID 546).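 Also: cells exposed to compound for 40 hours before reading; 0% = DMSO only and -100% = 100 µM tamoxifen.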 The note with it: mesenchymal cells viability, qHTS; series mostly up to 91.7 µM. The procedure, abridged:
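CellTiter-Glo luminescence (intracellular ATP, 20 min room temperature) after 40 hr compound exposure at 37 °C of 1000 glomerulus-derived human kidney mesenchymal cells/well; AC50 values obtained by fitting qHTS concentration-response data to the Hill equation.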

Test [5] addresses Cytochrome P450 3A4 (Homo sapiens) (UniProt P08684). Briefly: qHTS Assay for Inhibitors and Substrates of Cytochrome P450 3A4 (AID 884). Also: % is scaled to controls: 0 for no effect and ±100 for the full control effect; nearly all actives have a fitted effect of over 50% in size. The note with it: recombinant CYP3A4, Luciferin-PPXE luminescence; series mostly up to 57.1 µM. Put shortly:
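Luminescent readout of luciferin produced by CYP3A4 (20 nM) dealkylation of Luciferin-PPXE, 25 uM (its KM). NADPH-driven reaction ran 60 min at RT after 10 min compound preincubation; data scaled to 57 uM ketoconazole as 100% inhibition.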

The nature of test [6]: MultiTox-Fluor Cytotoxicity Assay - LYMP1-002 - Dead Cells (AID 960). Also: nearly all actives have a fitted effect of over 60% in size. Also: potency is read from the fitted curve at half-maximal effect. The note with it: LYMP1-002 lymphoblastoid cells, dead-cell protease fluorescence; series mostly up to 46.1 µM. Put shortly: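 Concentration-dependent increases in membrane-leaked protease activity are quantified in LYMP1-002 cells after 16 hr treatment; values are normalized against DMSO and tetraoctylammonium bromide (15 uM) controls and AC50 derived by Hill modeling.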

Test [7] is described as follows: Cell Viability - LYMP2-005 (AID 967).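 Also: plate controls were DMSO only for no effect and 92 µM tetraoctylammonium bromide control for full effect.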 The settings on record: LYMP2-005 lymphoblastoid cell viability; series mostly up to 92.2 µM. Put shortly:
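Human lymphoblastoid LYMP2-005 cells, 2,500 per well in complete medium, rested 5 h at 37C then compound-treated 24 h at 37C. Intracellular ATP read by CellTiter-Glo luminescence after 30 min at room temperature; AC50 from Hill-equation fits of concentration-response data.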

A short description of test [8]: Cell Viability - LYMP2-019 (AID 973).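 Also: 0% = DMSO alone and full effect = 92 µM tetraoctylammonium bromide; nearly all actives have a fitted effect of over 55% in size.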 The settings on record: LYMP2-019 lymphoblastoid cell line viability; series mostly up to 92.2 µM. The procedure, abridged: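 AC50 values come from Hill-equation modelling of qHTS concentration-response curves, where viability is measured as luciferase-based ATP luminescence in the lymphoblastoid line after 24 hr compound exposure in complete culture medium.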

Test [9] can be described thus: Cell Viability - LYMP2-010 (AID 981).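 Also: cells exposed to compound for 24 hours at 37 °C; % is scaled to controls: 0 for no effect and ±100 for the full control effect; nearly all actives have a fitted effect of over 55% in size.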 The settings on record: LYMP2-010 lymphoblastoid cell viability, qHTS; series mostly up to 92.2 µM. The procedure, abridged: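 This 24 hr viability screen uses LYMP2-010 lymphoblastoid cells, quantifies ATP via luciferase luminescence, and derives AC50 from Hill fits of qHTS concentration-response data.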
Test [10] in a line: Cell Viability - LYMP2-024 (AID 988).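 Also: cells exposed to compound for 24 hr at 37 °C; plate controls were DMSO only for no effect and 92 µM tetraoctylammonium bromide for full effect; nearly all actives have a fitted effect of over 60% in size.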 The note with it: LYMP2-024 lymphoblastoid cell viability; series mostly up to 92.2 µM. The procedure, abridged:
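Cells at 2500 per well received compound for 24 hr after a 5 hr settling period. Viability was scored by CellTiter-Glo luminescence, with AC50 from Hill fits.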

The nature of test [11]: Cell Viability - LYMP2-026 (AID 989). Also: % is scaled to controls: 0 for no effect and ±100 for the full control effect; nearly all actives have a fitted effect of over 50% in size. The note with it: LYMP2-026 lymphoblastoid cell viability, qHTS; series mostly up to 92.2 µM. The procedure, abridged:
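Acute toxicity screen in complete culture medium, with 24 hr compound exposure at 37 C. Viability read as cellular ATP via luciferase reaction, with tetraoctylammonium bromide (6.4pM to 92 uM) as positive control.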

The nature of test [12]: Cell Viability - LYMP1-002 - Assay at 40 hr (AID 994).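 Also: 0% = DMSO only and full inhibition = 92 µM tetraoctylammonium bromide; nearly all actives have a fitted effect of over 60% in size.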 The settings on record: LYMP1-002 lymphoblastoid cell viability; series mostly up to 92.2 µM. Put shortly: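 Concentration-dependent ATP loss after 40 hr treatment at 37 C defined toxicity; AC50 values were obtained by fitting the standard Hill equation.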
The target in test [13] is Peroxisome proliferator-activated receptor gamma (Homo sapiens) (UniProt P37231). Briefly: qHTS assay for small molecule agonists of peroxisome proliferator-activated receptor gamma signaling (AID 588536; active = well fitted curve in the direction sought with a large enough effect in the signal ratio, with a control signal flat, not every such curve was filed as active; the % refers to the signal ratio;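 also: 0% = DMSO basal wells and 100% = rosiglitazone at 2 µM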). The note with it: HEK293 PPARg-UAS-bla, beta-lactamase ratio, 16 h, percent of rosiglitazone response, DMSO as zero; series mostly up to 76.7 µM. The procedure, abridged:
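Compound treatment: 16 h, 37 C, HEK293 GeneBLAzer cells. Detection: CCF4, 2 h RT. Values: Hill-fit EC50, efficacy as % of 2 uM rosiglitazone.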

The nature of test [14]: qHTS assay for small molecule agonists of retinoid X receptor alpha signaling (AID 588544; calls by dose curve). The note with it: HEK293T RXRa-UAS-bla, beta-lactamase reporter, 18 h; 530 nm emission.
Test [15] concerns the target Retinoic acid receptor RXR-alpha (Homo sapiens) (UniProt P19793). The description is as above. The settings on record: HEK293T RXRa-UAS-bla, beta-lactamase reporter, 18 h; series mostly up to 76.7 µM.
The target in test [16] is Thyroid hormone receptor beta (Homo sapiens) (UniProt P10828). Briefly: qHTS assay for small molecule agonists of thyroid hormone receptor beta signaling (AID 588545; calls by dose curve). The settings on record: TR-UAS-bla GripTite HEK 293, beta-lactamase ratio, agonist mode, 18 h; series mostly up to 76.7 µM. The procedure, abridged: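 In this cell-based screen, titrated compounds act on HEK 293 cells held in medium with 2% charcoal/dextran FBS, NEAA and pyruvate for 18 hrs at 37 C. Responses are expressed relative to T3 (10 nM) as 100% and basal DMSO as 0%.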
Sequence of Thyroid hormone receptor beta (Homo sapiens) (P10828 whole entry, looked up): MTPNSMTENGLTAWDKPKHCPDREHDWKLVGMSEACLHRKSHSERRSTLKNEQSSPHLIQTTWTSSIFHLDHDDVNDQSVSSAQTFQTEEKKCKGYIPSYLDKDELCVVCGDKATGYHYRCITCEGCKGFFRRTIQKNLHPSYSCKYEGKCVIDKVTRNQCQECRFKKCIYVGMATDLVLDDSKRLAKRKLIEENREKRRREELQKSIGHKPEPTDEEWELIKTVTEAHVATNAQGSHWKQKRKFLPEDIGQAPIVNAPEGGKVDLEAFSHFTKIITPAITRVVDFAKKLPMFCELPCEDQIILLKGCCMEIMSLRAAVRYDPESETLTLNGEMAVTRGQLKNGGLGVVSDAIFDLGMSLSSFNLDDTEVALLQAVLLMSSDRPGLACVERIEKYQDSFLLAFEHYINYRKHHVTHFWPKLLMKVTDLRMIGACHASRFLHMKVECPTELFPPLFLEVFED

A short description of test [17]: qHTS assay for small molecule antagonists of retinoid X receptor alpha signaling (AID 588546).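 Also: cells stimulated with 9-cis-retinoic acid as agonist; % is scaled to controls: 0 for no effect and ±100 for the full control effect.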 The settings on record: HEK293T RXRa-UAS-bla, beta-lactamase ratio, antagonist mode; measured here: W530 green channel, cytotoxicity proxy. Put shortly:
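Beta-lactamase reporter inhibition, read as CCF4 fluorescence ratio (ex 405, em 460/530 nm) after 2 h at RT. HEK293T UAS-bla cells, 2500/well, were stimulated with 9-cis-RA at 500 or 100 nM final alongside test compound for 18 h at 37 C.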

For test [18], the target named is Tumor necrosis factor (Homo sapiens) (UniProt P01375). Description: qHTS assay to identify small molecules that stimulate Tumor Necrosis Factor-alpha (TNF-alpha) secretion (AID 651757; active = well fitted curve in the direction sought with a large enough effect in the signal ratio; the % refers to the signal ratio; also: 0% is about no effect). The settings on record: Human cells, HTRF 665/615 ratio; series mostly up to 92.2 µM. Put shortly: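 Using 3000 THP-1 cells per well, compounds and controls were applied for 17 hrs at 37 C. Detection followed with two labeled anti-TNF-alpha antibodies (cryptate donor, XL665 acceptor) for 3 hr at room temperature, measured by TR-FRET.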
Sequence of Tumor necrosis factor (Homo sapiens) (P01375 whole entry, looked up): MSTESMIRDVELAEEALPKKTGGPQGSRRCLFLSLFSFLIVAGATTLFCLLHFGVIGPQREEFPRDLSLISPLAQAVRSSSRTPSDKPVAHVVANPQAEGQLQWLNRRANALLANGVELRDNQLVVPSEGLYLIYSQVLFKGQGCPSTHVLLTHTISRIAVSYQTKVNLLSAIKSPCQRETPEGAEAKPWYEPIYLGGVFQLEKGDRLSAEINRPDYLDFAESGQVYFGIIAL

The nature of test [19]: qHTS assay for small molecule antagonists of the retinoid-related orphan receptor gamma (ROR-gamma) signaling pathway - cell viability counter screen (AID 720652; active = well fitted curve in the direction sought with a large enough effect in the repeat runs; an effect the other way counts as inactive or inconclusive;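 also: CHO reporter cells with doxycycline-induced ROR-gamma expression; compound exposure lasted 16 hr before ATP read; % is scaled to controls: 0 for no effect and ±100 for the full control effect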). The settings on record: RORgamma reporter cell line viability counter screen; series mostly up to 92.2 µM. The procedure, abridged: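 ATP-based viability readout in the ROR-gamma reporter CHO cells after 16 hr compound exposure under doxycycline induction.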

Test [20] addresses Nuclear receptor subfamily 1 group I member 2 (Rattus norvegicus) (UniProt Q9R1A7). Description: qHTS assay for small molecule activators of the rat pregnane X receptor (rPXR) signaling pathway (AID 651751; call rule not given here; also: 0% is about no effect). The settings on record: rPXR reporter cells, luciferase (One-Glo), 24 h.

“And” between values parts separate entries of the source, which are not always exact repeats. Identical values can stand only once. Inconclusive results are not listed. The source made the active and inactive calls. Unless noted, calls follow the shape of the dose curve; as a rule, active = well fitted curve in the direction sought with a large enough effect; inconclusive = small, poorly fitted or top-dose-only effect, or another doubt; inactive = no such curve, though single readings can be large; an effect the other way counts as inactive or inconclusive.

Sequence of Retinoic acid receptor RXR-alpha (Homo sapiens) (P19793 whole entry, looked up): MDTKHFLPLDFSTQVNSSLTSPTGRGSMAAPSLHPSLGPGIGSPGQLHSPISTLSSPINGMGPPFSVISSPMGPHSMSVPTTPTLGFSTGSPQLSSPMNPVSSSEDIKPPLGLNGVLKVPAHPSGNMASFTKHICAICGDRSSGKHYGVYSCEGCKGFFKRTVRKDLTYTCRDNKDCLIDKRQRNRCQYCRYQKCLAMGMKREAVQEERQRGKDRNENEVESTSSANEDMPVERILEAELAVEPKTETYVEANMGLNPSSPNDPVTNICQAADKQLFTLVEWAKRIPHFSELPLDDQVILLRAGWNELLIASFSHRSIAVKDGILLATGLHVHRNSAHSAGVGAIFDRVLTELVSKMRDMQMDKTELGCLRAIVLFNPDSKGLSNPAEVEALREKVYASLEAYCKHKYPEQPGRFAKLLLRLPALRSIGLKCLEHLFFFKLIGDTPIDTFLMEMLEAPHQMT
Sequence of Nuclear receptor subfamily 1 group I member 2 (Rattus norvegicus) (Q9R1A7 whole entry, looked up): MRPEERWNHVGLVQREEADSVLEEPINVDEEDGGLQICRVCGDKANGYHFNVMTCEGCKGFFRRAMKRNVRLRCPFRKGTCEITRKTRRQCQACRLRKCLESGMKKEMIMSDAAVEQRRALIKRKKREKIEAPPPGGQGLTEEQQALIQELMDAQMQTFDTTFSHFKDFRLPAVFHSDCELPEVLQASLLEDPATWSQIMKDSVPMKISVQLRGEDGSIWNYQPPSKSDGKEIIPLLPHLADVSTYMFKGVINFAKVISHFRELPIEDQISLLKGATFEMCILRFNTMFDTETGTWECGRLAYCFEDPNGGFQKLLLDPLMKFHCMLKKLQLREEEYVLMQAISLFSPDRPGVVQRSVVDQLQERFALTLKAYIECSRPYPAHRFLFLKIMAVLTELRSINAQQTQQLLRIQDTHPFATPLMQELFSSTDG
Sequence of Cytochrome P450 3A4 (Homo sapiens) (P08684 whole entry, looked up): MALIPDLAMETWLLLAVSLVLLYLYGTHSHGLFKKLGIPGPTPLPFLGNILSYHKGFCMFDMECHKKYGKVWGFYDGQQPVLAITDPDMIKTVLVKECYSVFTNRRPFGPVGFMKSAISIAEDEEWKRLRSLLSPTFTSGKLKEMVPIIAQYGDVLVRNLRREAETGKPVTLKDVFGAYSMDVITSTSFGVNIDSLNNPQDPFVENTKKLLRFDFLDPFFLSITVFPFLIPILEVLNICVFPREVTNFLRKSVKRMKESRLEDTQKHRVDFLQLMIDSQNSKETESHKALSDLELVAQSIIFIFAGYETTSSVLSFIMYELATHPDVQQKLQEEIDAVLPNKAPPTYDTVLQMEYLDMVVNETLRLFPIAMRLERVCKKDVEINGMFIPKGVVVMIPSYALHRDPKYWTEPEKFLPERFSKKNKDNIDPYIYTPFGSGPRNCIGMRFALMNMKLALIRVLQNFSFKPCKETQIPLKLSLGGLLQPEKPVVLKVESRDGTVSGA
Sequence of Peroxisome proliferator-activated receptor gamma (Homo sapiens) (P37231 whole entry, looked up): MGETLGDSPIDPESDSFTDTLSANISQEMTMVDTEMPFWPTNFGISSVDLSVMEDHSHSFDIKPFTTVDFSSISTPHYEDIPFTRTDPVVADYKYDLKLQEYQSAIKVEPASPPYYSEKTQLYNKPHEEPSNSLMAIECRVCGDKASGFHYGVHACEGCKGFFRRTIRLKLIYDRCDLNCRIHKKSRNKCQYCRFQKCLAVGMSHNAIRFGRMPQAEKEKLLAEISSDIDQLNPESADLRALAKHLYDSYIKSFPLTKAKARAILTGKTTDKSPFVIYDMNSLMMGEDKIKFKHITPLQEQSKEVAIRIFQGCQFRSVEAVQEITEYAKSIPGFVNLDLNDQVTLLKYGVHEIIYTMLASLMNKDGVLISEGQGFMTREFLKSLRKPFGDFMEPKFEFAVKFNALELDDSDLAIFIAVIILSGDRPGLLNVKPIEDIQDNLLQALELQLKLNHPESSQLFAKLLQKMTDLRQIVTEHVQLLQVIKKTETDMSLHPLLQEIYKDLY

With `ClCc1ccccn1`, the Potency in [1] and in [2] was > 92 µM (inactive) throughout. Besides, the Potency result in [3], in [4], in [5], in [6], in test [7] and in test [8] was “inactive” throughout. In addition, the Potency result in [9], in test [10], in test [11], in [12], in test [16] and in test [19] was “inactive” in each case. Further, the outcome in [13], in [15] and in test [18] was inactive. In addition, the max response was -5.13% and -0.246% in [14]; 3.04% and -6.39% in test [17]; 2.99% (inactive) and 8.15% (inactive) in [20].

Turning to `C=CC=O`, the Potency in test [1] and in [2] was > 92 µM (inactive) each time. For the same molecule, the viability change, negative = cytotoxic in test [3] was -91.6% (active). For the same molecule, the Potency result in test [4], in test [5], in test [6], in test [7], in test [8] and in [9] was “inactive” in each case. The Potency entry in test [11], in [12], in test [16] and in test [19] was “inactive” each time. Moreover, the outcome in [13], in test [15] and in test [18] was inactive. The max response is -0.594% in test [14] and 1.01% (inactive) in test [20].

As for `O=[N+]([O-])c1ccc(Cl)cc1`, the Potency in test [1] and in test [2] was > 92 µM (inactive) in each case. For the same molecule, the Potency entry in test [3], in test [5], in test [6], in test [7], in [8] and in test [10] was “inactive” throughout. In addition, the Potency result in test [11], in test [12], in test [16] and in test [19] was “inactive” throughout. Further, the max response is -17.3% and -9.79% in [14]; -1.92% and -4.79% in [17]; 5.34% (inactive) and 1.87% (inactive) in test [20]. Also, the molecule was called inactive in test [15] and in test [18].

With `Nc1c(Cl)cc([N+](=O)[O-])cc1Cl`, the Potency in test [1] and in test [2] was > 92 µM (inactive) in each case. For the same molecule, the Potency result in test [3], in [4], in test [5], in test [6], in test [7] and in [8] was “inactive” in each case. Also, the Potency result in [9], in test [10], in [11], in [12], in test [16] and in test [19] was “inactive” throughout. For the same molecule, the result in test [13], in [15] and in test [18] was inactive. The max response in test [14] is -1.27% and -9.53%; in test [17] it was 7.55% and -9.5%.

Regarding `NC1CCC(CC2CCC(N)CC2)CC1` (stereo unspecified), the Potency is > 92 µM (inactive) in test [1], > 92 µM (inactive) in test [2] and 3.98 µM (active) in test [6]. In addition, the Potency entry in [3], in [4], in [5], in [7], in [8] and in [10] was “inactive” throughout. Besides, the Potency entry in [11], in test [12], in [16] and in test [19] was “inactive” in each case. For the same molecule, the outcome in test [13], in test [15] and in test [18] was inactive. For the same molecule, the max response in test [14] is 8.4%; in test [17] it was 2.2% and -10.5%; in [20], 5.41% (inactive) and 4.82% (inactive).

Take `CC(C)CC(C)N` (stereo unspecified): the Potency in test [1] and in test [2] was > 92 µM (inactive) in each case. For the same molecule, the Potency result in test [3], in [4], in test [5], in [6], in test [7] and in [8] was “inactive” throughout. The Potency result in [9], in test [10], in test [11], in [12], in [16] and in test [19] was “inactive” in each case. The outcome in test [13], in test [15] and in test [18] was inactive. For the same molecule, the max response in test [14] is -12.2%; in test [17], -2.75%; in [20], 0.275% (inactive).

As for `C=CCCl`, the Potency in [1] and in [2] was > 92 µM (inactive) each time. Besides, the Potency entry in test [3], in test [4], in test [5], in test [6], in test [7] and in test [8] was “inactive” in each case. The Potency result in [9], in [10], in test [11], in test [12] and in test [19] was “inactive” each time. For the same molecule, the result in test [13], in test [15] and in [18] was inactive. In addition, the max response in test [14] was -13.3%; in test [20], 0.623% (inactive).

The values above are taken from PubChem BioAssay (NCATS).
